From PubChem BioAssay (Tox21) come the findings set out here.

A short description of assay [1]: qHTS assay to identify small molecule agonists of the peroxisome proliferator-activated receptor delta (PPARd) signaling pathway - cell viability counter screen (AID 743211). Further: nearly all actives have a fitted effect of over 55% in size. The gist of the method: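 PPARd-bla HEK293H cells (3000/well) were pre-incubated 5 h at 37 C, then exposed to compound for 17 h at 37 C. After 2 h with LiveBLAzer substrate, CellTiter-Glo was added to the same wells; luminescence read after 30 min at room temperature.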
(Quantitative high-throughput screening tests each substance at several concentrations.)

For assay [2], the target named is Peroxisome proliferator-activated receptor delta (Homo sapiens) (UniProt Q03181). Nature of the assay: qHTS assay to identify small molecule agonists of the peroxisome proliferator-activated receptor delta (PPARd) signaling pathway (AID 743212; calls by dose curve). Summed up: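 Quantitative high-throughput agonist screen in a HEK293H beta-lactamase reporter line under UAS control. Compounds in DMSO, at 37 C. Fluorescence read after 2 h with FRET substrate at room temperature.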
Chain of Peroxisome proliferator-activated receptor delta (Homo sapiens) (Q03181 whole entry, looked up): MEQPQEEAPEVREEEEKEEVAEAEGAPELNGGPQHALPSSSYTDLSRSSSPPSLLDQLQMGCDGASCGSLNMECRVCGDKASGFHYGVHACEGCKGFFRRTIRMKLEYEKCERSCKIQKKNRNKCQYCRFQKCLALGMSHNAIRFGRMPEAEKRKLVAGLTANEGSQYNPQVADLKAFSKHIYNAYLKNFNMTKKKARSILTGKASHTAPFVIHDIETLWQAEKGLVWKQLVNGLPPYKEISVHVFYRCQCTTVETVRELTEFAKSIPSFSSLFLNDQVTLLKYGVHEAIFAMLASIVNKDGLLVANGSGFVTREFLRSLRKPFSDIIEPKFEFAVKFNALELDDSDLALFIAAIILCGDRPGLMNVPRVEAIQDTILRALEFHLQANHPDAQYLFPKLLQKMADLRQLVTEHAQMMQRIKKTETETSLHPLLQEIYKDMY

Assay [3] in a line: qHTS assay to identify small molecule antagonists of the peroxisome proliferator-activated receptor delta (PPARd) signaling pathway - cell viability counter screen (AID 743213). Further: nearly all actives have a fitted effect of over 50% in size. The gist of the method: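 Same-well viability: cells pre-incubated 5 h, dosed with compound plus 300 nM L165041, kept 17 h at 37 C, FRET substrate 2 h RT, then CellTiter-Glo 30 min RT and luminescence.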

Assay [4] is described as follows: qHTS assay to identify small molecule agonists of the farnesoid-X-receptor (FXR) signaling pathway - cell viability counter screen (AID 743218). Further: nearly all actives have a fitted effect of over 45% in size. Summed up: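 In GeneBLAzer FXR-UAS-bla HEK 293T cells, compounds act for 16 h at 37 C. Cell viability is then scored in the reporter wells by CellTiter-Glo, 30 min at RT, luminescence.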
Assay [5] deals with Vitamin D3 receptor (Homo sapiens) (UniProt P11473). Put plainly: qHTS assay to identify small molecule agonists of the vitamin D receptor (VDR) signaling pathway (AID 743222; calls by dose curve). Summed up: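 Agonist activity measured in VDR-bla reporter cells. Exposure 16 h, 37C, 5% CO2; detection by B/G FRET substrate, 2 h RT.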
Chain of Vitamin D3 receptor (Homo sapiens) (P11473 whole entry, looked up): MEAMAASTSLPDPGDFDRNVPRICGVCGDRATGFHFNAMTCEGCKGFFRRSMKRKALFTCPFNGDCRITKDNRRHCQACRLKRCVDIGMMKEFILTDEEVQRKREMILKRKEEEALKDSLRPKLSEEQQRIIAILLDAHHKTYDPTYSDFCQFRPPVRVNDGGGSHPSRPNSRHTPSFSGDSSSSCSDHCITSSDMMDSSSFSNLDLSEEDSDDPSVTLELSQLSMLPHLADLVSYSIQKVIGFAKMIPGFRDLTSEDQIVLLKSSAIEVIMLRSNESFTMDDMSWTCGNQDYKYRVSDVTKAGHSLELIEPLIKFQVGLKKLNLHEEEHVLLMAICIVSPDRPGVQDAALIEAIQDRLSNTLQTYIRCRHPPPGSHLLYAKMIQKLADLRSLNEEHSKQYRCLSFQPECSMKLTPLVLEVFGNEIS
Assay [6] has the same target. Nature of the assay: qHTS assay to identify small molecule antagonists of the vitamin D receptor (VDR) signaling pathway (AID 743223; active means well fitted inhibition curve with a large enough effect in the signal ratio in the repeat runs, not every such curve was filed as active; the % refers to the signal ratio). The gist of the method:
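VDR-bla cells were treated with compound plus 3 nM final 1alpha,25-dihydroxyvitamin D3 for 16 h at 37C. Beta-lactamase reporter read by B/G FRET substrate fluorescence after 2 h at room temperature. qHTS format.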

Assay [7] can be described thus: qHTS assay to identify small molecule antagonists of the vitamin D receptor (VDR) signaling pathway - cell viability counter screen (AID 743225). Further: nearly all actives have a fitted effect of over 50% in size. Summed up: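 VDR-UAS-bla HEK 293T cells were plated and incubated 4 h at 37C, then dosed with compound plus 3 nM (final) 1-alpha,25-dihydroxyvitamin D3 for 16 h. After the 2 h beta-lactamase read, viability in the same wells was read as CellTiter-Glo luminescence after 30 min at room temperature.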

Assay [8] in a line: qHTS assay to identify small molecule agonists of the NFkB signaling pathway - cell viability counter screen (AID 1159515; calls by dose curve; further: series mostly up to about 61 µM; nearly all actives have a fitted effect of over 55% in size). Summed up:
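Viability in NFkB-bla ME-180 cells was measured by CellTiter-Glo luminescence, 30 min room temperature, in wells already treated 5 hr with compounds and read for reporter FRET.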

Assay [9] is described as follows: qHTS assay to identify small molecule agonists of the endoplasmic reticulum stress response signaling pathway - cell viability counter screen (AID 1159517; calls by dose curve;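 further: HeLa cells carrying an ER stress response element beta-lactamase reporter; series mostly up to about 61 µM; nearly all actives have a fitted effect of over 50% in size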). The gist of the method:
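Counter-screen wells were identical to the reporter wells. Cells were plated at 1,500 per well and dosed for 5 hr, then read for luminescence 30 min after CellTiter-Glo addition.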

Assay [10] in a line: qHTS assay to identify small molecule antagonists of the retinoid-related orphan receptor gamma (ROR-gamma) signaling pathway - cell viability counter screen (AID 1159520). Further: nearly all actives have a fitted effect of over 50% in size. The gist of the method:
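Tet-on ROR gamma CHO cells were given compounds for 2 hr, then doxycycline hyclate at 1 uM final, and incubated 16 hr at 37 C. Viability was measured as ATP content by CellTiter-Glo luminescence.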

For assay [11], the target named is Nuclear receptor ROR-gamma (Homo sapiens) (UniProt P51449). Put plainly: qHTS assay to identify small molecule antagonists of the retinoid-related orphan receptor gamma (ROR-gamma) signaling pathway (AID 1159521; further: nearly all actives have a fitted effect of over 50% in size; further: potency means the concentration at half of the fitted maximal effect). The gist of the method: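 Tet-on ROR-gamma CHO cells with ROR response element-luciferase reporter; compounds added 2 hr before 1 uM doxycycline induction, then 16 hr at 37 C. Antagonism scored as decreased ONE-Glo luminescence.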

Assay [12] is described as follows: qHTS assay to identify small molecule agonists of the AP-1 signaling pathway - cell viability counter screen (AID 1159525; calls by dose curve; further: nearly all actives have a fitted effect of over 55% in size). Summed up:
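AP-1-bla ME-180 cells in Opti-MEM with 0.5% dialyzed FBS, compound exposure 5 h at 37 C in 15-point titration. Viability read in the same wells as ATP content by CellTiter-Glo luminescence, normalised to tetra-n-octylammonium bromide and DMSO controls.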

The target in assay [13] is Retinoic acid receptor RXR-alpha (Homo sapiens) (UniProt P19793). Nature of the assay: qHTS assay to identify small molecule agonists of the RXR signaling pathway (AID 1159527; calls by dose curve; further: nearly all actives have a fitted effect of over 35% in size). Summed up: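 GeneBLAzer RXR-alpha-UAS-bla HEK 293T cells in 2% charcoal-stripped FBS medium were exposed to compounds for 16 hr at 37 C in agonist mode. Beta-lactamase reporter read as 460/530 nm FRET ratio after 2 hr substrate loading.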
Chain of Retinoic acid receptor RXR-alpha (Homo sapiens) (P19793 whole entry, looked up): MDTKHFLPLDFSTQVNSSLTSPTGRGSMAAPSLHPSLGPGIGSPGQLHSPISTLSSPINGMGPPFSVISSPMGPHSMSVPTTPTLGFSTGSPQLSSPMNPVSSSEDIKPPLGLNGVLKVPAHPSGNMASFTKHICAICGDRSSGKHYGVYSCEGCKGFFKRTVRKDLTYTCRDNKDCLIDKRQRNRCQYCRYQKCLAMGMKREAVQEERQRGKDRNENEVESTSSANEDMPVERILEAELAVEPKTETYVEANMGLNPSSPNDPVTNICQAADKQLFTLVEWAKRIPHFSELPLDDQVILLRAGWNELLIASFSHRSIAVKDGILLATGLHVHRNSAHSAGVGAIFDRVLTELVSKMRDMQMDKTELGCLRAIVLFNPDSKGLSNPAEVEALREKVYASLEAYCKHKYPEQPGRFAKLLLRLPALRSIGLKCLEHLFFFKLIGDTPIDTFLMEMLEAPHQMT

Assay [14] is described as follows: qHTS assay to identify small molecule antagonists of the farnesoid-X-receptor (FXR) signaling pathway - cell viability counter screen (AID 743221; active means well fitted cell-killing curve with a large enough effect in the repeat runs, not every such curve was filed as active; further: nearly all actives have a fitted effect of over 50% in size). The gist of the method: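 GeneBLAzer FXR-UAS-bla HEK 293T cells, compound plus chenodeoxycholic acid (50 uM final), 16 h at 37 C. CellTiter-Glo added to the same wells after the beta-lactamase read; luminescence read after 30 min at room temperature as viability.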

Assay [15] in a line: qHTS assay to identify small molecule agonists of the vitamin D receptor (VDR) signaling pathway - cell viability counter screen (AID 743224). Summed up: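 VDR-bla cell line, quantitative HTS format; 16 h compound incubation (37C, 5% CO2); ATP-based CellTiter-Glo luminescence measured in the reporter assay wells.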
Assay [16] can be described thus: qHTS assay to identify small molecule agonists of the AP-1 signaling pathway (AID 1159526; calls by dose curve).
Assay [17] concerns the target Peroxisome proliferator-activated receptor delta (Homo sapiens) (UniProt Q03181). Nature of the assay: qHTS assay to identify small molecule antagonists of the peroxisome proliferator-activated receptor delta (PPARd) signaling pathway (AID 743215; active means well fitted inhibition curve with a large enough effect in the signal ratio in the repeat runs, not every such curve was filed as active; the % refers to the signal ratio;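 further: cells stimulated with agonist L165041 at 300 nM final during compound exposure; series mostly up to about 62 µM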). Summed up:
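Antagonist-mode beta-lactamase reporter screen: HEK293H cells with UAS-bla under PPARd control, stimulated by 300 nM L165041 (final) alongside test compound for 17 h at 37 C, then FRET fluorescence after 2 h substrate incubation.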

Assay [18] addresses Bile acid receptor (Homo sapiens) (UniProt Q96RI1). Put plainly: qHTS assay to identify small molecule agonists of the farnesoid-X-receptor (FXR) signaling pathway (AID 743220; active means well fitted activation curve with a large enough effect in the signal ratio in the repeat runs, not every such curve was filed as active; the % refers to the signal ratio). Summed up: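 Beta-lactamase reporter under UAS control in GeneBLAzer FXR HEK 293T cells (5000/well) measured with LiveBLAzer FRET substrate after 2 h at room temperature. Compound exposure lasted 16 h at 37C.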

Records with an inconclusive call do not appear. A number with no mark means an inactive call. Activity calls are given as the source filed them. Unless noted, the call rests on the fitted dose curve; in most records, active means well fitted curve in the direction sought with a large enough effect in the repeat runs; inconclusive means weak or mixed curves; inactive means no such curve, though single readings can be large; an effect the other way counts as inactive or inconclusive.

Chain of Bile acid receptor (Homo sapiens) (Q96RI1 whole entry, looked up): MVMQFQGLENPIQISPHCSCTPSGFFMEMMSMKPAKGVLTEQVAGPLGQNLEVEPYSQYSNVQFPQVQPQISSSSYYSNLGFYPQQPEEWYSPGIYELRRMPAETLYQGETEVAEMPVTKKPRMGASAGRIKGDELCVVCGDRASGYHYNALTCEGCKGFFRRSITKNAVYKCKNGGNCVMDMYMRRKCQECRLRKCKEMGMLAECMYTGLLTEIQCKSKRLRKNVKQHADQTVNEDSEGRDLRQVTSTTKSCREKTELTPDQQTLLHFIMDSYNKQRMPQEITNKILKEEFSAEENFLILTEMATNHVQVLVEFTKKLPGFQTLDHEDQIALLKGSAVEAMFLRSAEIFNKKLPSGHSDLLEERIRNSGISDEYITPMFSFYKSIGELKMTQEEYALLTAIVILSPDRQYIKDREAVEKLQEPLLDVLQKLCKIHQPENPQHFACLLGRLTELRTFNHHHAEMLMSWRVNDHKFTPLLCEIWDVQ

With `C=C(C)C(=O)OCCOc1ccccc1`, the Potency result in assay [1], in [3], in assay [4], in [6], in [7] and in assay [8] was “inactive” throughout. The Potency result in assay [10], in [11], in assay [12] and in [13] was “inactive” throughout. For the same compound, the compound was called inactive in [2], in assay [5] and in [9].
Consider `c1ccc(CNCc2ccccc2)cc1`, for which the Potency entry in [1], in [14], in [6], in [15], in assay [7] and in assay [8] was “inactive” each time. Further, the Potency result in assay [10], in assay [11], in [12] and in assay [16] was “inactive” in each case. For the same compound, the result in assay [2], in assay [5] and in assay [9] was inactive.
Consider `c1ccc(-c2nc[nH]c2-c2ccccc2)cc1`, for which the Potency entry in assay [1], in assay [3], in assay [4], in assay [14], in assay [15] and in assay [7] was “inactive” in each case. Also, the Potency entry in assay [8], in assay [10], in assay [11] and in assay [16] was “inactive” each time. Moreover, the call in assay [2] and in assay [9] was inactive.
`CC1(C)CCC(C)(C)c2cc(NC(=O)c3ccc(C(=O)O)cc3)ccc21`: the Potency result in assay [1], in assay [3], in [4], in assay [14], in [15] and in [7] was “inactive” throughout. Besides, the Potency entry in assay [8], in assay [10] and in assay [12] was “inactive” each time. Also, the result in [2], in [17] and in [5] was inactive. The Potency in [11] is 26.6 µM (active).
As to `C1CCC2OC2C1` (configuration not stated), the Potency result in assay [1], in assay [3], in [4], in assay [14], in assay [6] and in assay [15] was “inactive” throughout. Moreover, the Potency result in assay [7], in assay [8], in assay [10], in assay [11], in assay [12] and in [16] was “inactive” throughout. In addition, the Potency result in assay [13] is “inactive”. The compound was classed as inactive in assay [2], in assay [17], in assay [5] and in assay [9].
As to `CC(C)(C)C(=O)OCOP(=O)(COCCn1cnc2c(N)ncnc21)OCOC(=O)C(C)(C)C`, the Potency result in assay [1], in assay [3], in [4], in assay [15], in [7] and in assay [8] was “inactive” each time. The Potency result in assay [10], in [12] and in [16] was “inactive” each time. The outcome in assay [9] was inactive. Also, the Potency in assay [11] is 11.9 µM (active).
Regarding `C=CC(C)(CCC=C(C)C)OC(=O)c1ccccc1` (configuration not stated), the Potency result in [1], in assay [3], in assay [4], in [14], in assay [15] and in assay [8] was “inactive” throughout. Moreover, the Potency result in assay [10], in [11] and in assay [12] was “inactive” in each case. Moreover, the compound was called inactive in [18] and in assay [9].
On to `O=C(O)[C@@H]1[C@H]2C[C@H]3c4[nH]c5ccccc5c4CCN3C[C@@H]2CC[C@@H]1O`, for which the Potency entry in assay [1], in assay [3], in assay [4], in assay [15], in assay [7] and in assay [8] was “inactive” throughout. For the same compound, the Potency entry in assay [10], in [11], in [12] and in [13] was “inactive” each time. Also, the compound was classed as inactive in [2], in assay [17], in assay [18], in [5] and in assay [9].
As to `Cc1cccc(C(C)(C)C)c1O`, the Potency result in [1], in assay [3], in assay [4], in [6], in [15] and in [7] was “inactive” each time. Besides, the Potency entry in assay [8], in assay [10], in [11], in [12] and in assay [13] was “inactive” in each case. In [5], the outcome was inactive.
